Growth data for eight compounds are collected here from PubChem BioAssay (NCI).

Some test systems named below: NCI-H23 lung; NCI-H226 lung; NCI-H322M lung; HOP-62 NSCLC; NCI-H460 lung; HOP-92 NSCLC; NCI-H522 lung; A549/ATCC NSCLC; 786-0 renal; COLO 205 colon; DU-145 prostate; K-562 leukemia; MALME-3M melanoma; MDA-MB-231 breast; SF-268 CNS; SF-295 CNS; SF-539 CNS; UACC-257 melanoma; M14 melanoma; RXF 393 renal.
Holding throughout (assay): NCI-60 one-dose screen, 48 h (100 = growth as untreated, 0 = no growth, -100 = all killed)
Holding throughout (conditions): 10 µM unless noted

About 83,000 compounds went through this panel and 20% of them were active in at least one assay; those are over-represented in the sample as a whole.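 Note: values are percent growth. 100 is the growth of untreated cells, values between 100 and 0 indicate rising inhibition; between -100 and 0 indicates cell death.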 A number with no mark means an inactive call. Active and inactive are the calls of the source. How the source made its calls: active means growth percent below 10; inactive means the rest.

`COc1ccc(N=Cc2c(O)ccc3c2oc2cc(Cl)c(O)c(Cl)c23)cc1`: the growth with NCI-H23 lung is 93.7%; with NCI-H226 lung it was 101%; in the assay on NCI-H322M lung, 122%; in the assay on HOP-62 NSCLC it was 95%; in the assay with NCI-H460 lung, 99.8%; in the assay on HOP-92 NSCLC, 88.8%. Besides, the growth was 68.1% with NCI-H522 lung; 95.5% in the assay on A549/ATCC NSCLC; 88.8% in the assay on 786-0 renal; 131% in the assay on COLO 205 colon; 125% with DU-145 prostate; 81.1% in the assay with K-562 leukemia. Also, the growth with MALME-3M melanoma was 106%; in the assay with MDA-MB-231 breast, 107%; in the assay with SF-268 CNS it was 105%; in the assay on SF-295 CNS, 115%; in the assay with SF-539 CNS, 96.7%; in the assay with UACC-257 melanoma it was 76.5%. The growth with M14 melanoma is 94.9%.
For `c1ccc(-c2nc(N3CCNCC3)c3nc(-c4ccccc4)oc3n2)cc1`, the growth in the assay with NCI-H23 lung is -56.6% (active); in the assay with NCI-H226 lung, -61.3% (active); with NCI-H322M lung it was 82%; with HOP-62 NSCLC, -78.2% (active); in the assay on NCI-H460 lung it was -73.7% (active); in the assay on HOP-92 NSCLC, 42%. Besides, the growth with NCI-H522 lung was -82.1% (active); in the assay with A549/ATCC NSCLC it was -77.2% (active); with 786-0 renal, -98.7% (active); in the assay with COLO 205 colon it was -84% (active); with DU-145 prostate, -63.2% (active); with K-562 leukemia, -10.7% (active). Also, the growth in the assay with MALME-3M melanoma is 91.8%; in the assay with MDA-MB-231 breast, -81% (active); in the assay with SF-268 CNS it was 36.1%; in the assay on SF-295 CNS, 91.2%; in the assay with SF-539 CNS, -40% (active); in the assay on UACC-257 melanoma it was 105%. Besides, the growth with M14 melanoma is 99.7%.
For `Nc1nnc(-c2ccc3ccccc3c2O)o1`, the growth in the assay on NCI-H23 lung was 85.3%; in the assay with NCI-H226 lung it was 94.8%; in the assay with NCI-H322M lung it was 88%; with HOP-62 NSCLC it was 89.8%; in the assay on NCI-H460 lung it was 92.6%; with HOP-92 NSCLC, 83%. The growth is 85.1% in the assay on NCI-H522 lung; 93.5% in the assay on A549/ATCC NSCLC; 104% with 786-0 renal; 99.5% with COLO 205 colon; 117% in the assay on DU-145 prostate; 93.5% in the assay on K-562 leukemia. Besides, the growth in the assay on MALME-3M melanoma was 89.1%; in the assay on MDA-MB-231 breast it was 92.4%; in the assay with RXF 393 renal, 99.2%; with SF-268 CNS, 94.8%; with SF-539 CNS it was 95.7%; with UACC-257 melanoma, 102%. The growth with M14 melanoma is 86.4%.
In the case of `COc1cc(/C=C/C(=O)c2cccc(-n3cc(-c4cc(OC)c(OC)c(OC)c4)[nH]c3=O)c2)cc(OC)c1OC`, the growth was 6.11% (active) in the assay on NCI-H23 lung; 58% with NCI-H226 lung; 46% in the assay with NCI-H322M lung; 42.9% in the assay on HOP-62 NSCLC; -1.97% (active) in the assay on NCI-H460 lung; -12.2% (active) with HOP-92 NSCLC. Also, the growth was -66.8% (active) with NCI-H522 lung; 35.1% in the assay on A549/ATCC NSCLC; 19% in the assay on 786-0 renal; -36.1% (active) with COLO 205 colon; 12.5% in the assay with DU-145 prostate; 0.136% (active) with K-562 leukemia. In addition, the growth was 28.9% in the assay on MALME-3M melanoma; 35.4% in the assay on MDA-MB-231 breast; -79.5% (active) with RXF 393 renal; 20.9% in the assay on SF-268 CNS; -86.1% (active) with SF-539 CNS; 37.2% in the assay with UACC-257 melanoma. In addition, the growth in the assay with M14 melanoma was -0.87% (active).
For `Cc1cccc(/C=N/Nc2cc(C)c3cccc(C)c3n2)n1`, the growth is 94.3% in the assay on NCI-H23 lung; 86.9% in the assay with NCI-H226 lung; 100% in the assay on NCI-H322M lung; 110% in the assay on HOP-62 NSCLC; 92.9% in the assay with NCI-H460 lung; 75.5% in the assay with HOP-92 NSCLC. The growth in the assay on NCI-H522 lung is 87%; in the assay with A549/ATCC NSCLC it was 87.8%; with 786-0 renal it was 107%; with COLO 205 colon, 96.2%; in the assay on DU-145 prostate, 101%; in the assay with K-562 leukemia, 69.8%. The growth is 90.4% in the assay with MDA-MB-231 breast; 98.2% in the assay with RXF 393 renal; 101% in the assay on SF-268 CNS; 88% in the assay on SF-539 CNS; 80% in the assay with UACC-257 melanoma; 98.4% in the assay on M14 melanoma.
For `O=C(NCc1cn(Cc2cccc(Oc3ccccc3)c2)nn1)c1cccnc1Nc1ccc(F)cc1`, the growth with NCI-H23 lung is 69.4%; in the assay with NCI-H226 lung it was 88.5%; with NCI-H322M lung, 77.4%; with HOP-62 NSCLC, 59.3%; in the assay on NCI-H460 lung, 34.4%; with HOP-92 NSCLC, 114%. Besides, the growth was 31.3% with NCI-H522 lung; 59.5% in the assay on A549/ATCC NSCLC; 69.8% in the assay on 786-0 renal; 70.7% with COLO 205 colon; 63.6% with DU-145 prostate; 67.5% with MALME-3M melanoma. The growth in the assay on MDA-MB-231 breast is 42.2%; in the assay with RXF 393 renal it was 65.9%; in the assay with SF-268 CNS it was 67.7%; in the assay on SF-295 CNS, 50.7%; with SF-539 CNS, 62.6%; with UACC-257 melanoma, 76.8%. In addition, the growth in the assay on M14 melanoma was 48.1%.
Take `COc1ccc2cc(-c3ccc(-c4ccc(C(=N)N)cc4)s3)ccc2c1`: the growth in the assay on NCI-H23 lung is 107%; in the assay on NCI-H226 lung, 102%; with NCI-H322M lung it was 97.7%; with HOP-62 NSCLC it was 93.3%; in the assay with NCI-H460 lung, 100%; with HOP-92 NSCLC, 87.2%. Further, the growth with NCI-H522 lung was 102%; with A549/ATCC NSCLC it was 104%; in the assay with 786-0 renal it was 99.5%; in the assay with COLO 205 colon it was 72.5%; in the assay with DU-145 prostate, 61%; with K-562 leukemia, 40%. In addition, the growth was 104% with MALME-3M melanoma; 100% with MDA-MB-231 breast; 94.6% in the assay with SF-268 CNS; 101% in the assay with SF-295 CNS; 98.9% with SF-539 CNS; 104% in the assay with UACC-257 melanoma. The growth in the assay with M14 melanoma was 97.6%.
In the case of `CC(=O)Nc1ccc(S(=O)(=O)n2ccc(-c3ccc4c(c3)CCC(C)(C)O4)n2)cc1`, the growth in the assay with NCI-H23 lung is 56.6%; in the assay with NCI-H226 lung, 52.4%; in the assay with NCI-H322M lung it was 89%; in the assay on HOP-62 NSCLC, 94.4%; with NCI-H460 lung, 41.4%; in the assay on HOP-92 NSCLC, 69.8%. The growth with NCI-H522 lung is 54%; in the assay on A549/ATCC NSCLC it was 57.8%; in the assay on 786-0 renal, 79.8%; in the assay with COLO 205 colon, 88.8%; in the assay on DU-145 prostate, 83.5%; with K-562 leukemia, 36.7%. Further, the growth in the assay on MALME-3M melanoma was 82.5%; with MDA-MB-231 breast, 88.6%; in the assay with SF-268 CNS, 77.3%; with SF-295 CNS, 60.2%; with SF-539 CNS, 73.8%; in the assay on UACC-257 melanoma, 46%. Also, the growth with M14 melanoma was 64.7%.
